# IDH1 R132H inh – human IDH1 R132H inhibition. O75874. IDH1-R132H enzyme, NADPH consumption, diaphorase/resazurin fluorescence. Potency, µM (titrated, usually from 76.6 µM), without a hit: at the top dose activity change, negative = inhibition, actives largely listed as inhibitors. 390,000 compounds, 0.093% hits. AID 602179; note: % is set by controls: 0 for no effect and ±100 for the full control effect; nearly all actives have a fitted effect of over 65% in size
#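 IDH1-R132H (0.5 ug/mL dispensed) in pH 7.5 Tris buffer was preincubated 30 min with compound, then given a substrate mix of 0.016 mM NADPH and 2 mM alpha-KG for 80 min at room temperature; remaining NADPH was read by diaphorase/resazurin fluorescence.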
# TrxR1 substrate – rat thioredoxin reductase 1 substrate activity; O89049; purified TrxR1 substrate turnover, NADPH consumption readout; Potency, µM (series often up to 114 µM), without a hit: at the top dose activity change, negative = substrate turnover; 390,000 compounds, 0.01% hits; AID 588456; note: % is set by controls: 0 for no effect and ±100 for the full control effect; nearly all actives have a fitted effect of over 50% in size
# Target sequence (O89049 whole entry, looked up): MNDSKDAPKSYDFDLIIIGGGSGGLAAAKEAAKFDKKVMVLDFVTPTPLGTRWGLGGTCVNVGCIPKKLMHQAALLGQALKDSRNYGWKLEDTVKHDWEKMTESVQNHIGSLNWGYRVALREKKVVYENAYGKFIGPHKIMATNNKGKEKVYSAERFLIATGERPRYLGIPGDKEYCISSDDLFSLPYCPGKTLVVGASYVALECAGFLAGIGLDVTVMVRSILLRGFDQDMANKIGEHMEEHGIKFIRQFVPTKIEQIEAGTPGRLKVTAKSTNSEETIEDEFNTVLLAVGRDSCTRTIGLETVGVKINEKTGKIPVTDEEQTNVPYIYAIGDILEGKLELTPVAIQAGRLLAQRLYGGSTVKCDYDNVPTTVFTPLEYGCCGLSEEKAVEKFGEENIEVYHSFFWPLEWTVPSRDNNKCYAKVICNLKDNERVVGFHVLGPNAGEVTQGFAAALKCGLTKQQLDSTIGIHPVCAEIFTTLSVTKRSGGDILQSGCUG
#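 Rat TrxR1, dispensed at 90 nM, was prereduced with 400 uM NADPH (final) for 5 min at ~22 deg C, then incubated with compound 15 min before 400 uM selenite. A first-read NADPH fluorescence drop versus no-compound background flagged substrates.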
# GLP1R inv ag – inverse agonists of human GLP-1 receptor | P43220 | Potency, µM (top dose mostly 38.3 µM), for the others: top-dose activity change, negative = inhibition, actives largely listed as inhibitors | AID 624417 | HEK293 GLP-1R CRE-luciferase, luminescence, 24 h; GLP-1R form is constitutively active | 410,000 compounds, 1.6% hits; note: % is set by controls: 0 for no effect and ±100 for the full control effect; nearly all actives have a fitted effect of over 55% in size
#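 Seeding at 200 cells/uL, 12 h culture, 24 hr compound treatment, then luciferase reagent and a luminescence read; cells are HEK293 stably expressing a constitutively active GLP-1R plus cAMP-responsive luciferase.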
# GLP-1R agonist – agonists of human GLP-1 receptor. AID 624172. Potency, µM (top dose mostly 45.6 µM), inactives show top-dose activation, actives largely listed as activators. 380,000 compounds, 0.007% hits. P43220. HEK293 GLP-1R CRE-luciferase, luminescence, 4-6 h; cells express a hypersensitive GLP-1R form; note: % of control where 0% means no effect
# rTrxR1 inhibitor – blocks rat thioredoxin reductase 1. O89049. recombinant rTrxR1, NADPH fluorescence consumption, selenite substrate. Potency, µM (top dose mostly 114 µM), without a hit: at the top dose activity change, negative = inhibition, usual class: inhibitors. 390,000 compounds, 1% hits. AID 588453; note: % is set by controls: 0 for no effect and ±100 for the full control effect; nearly all actives have a fitted effect of over 65% in size
#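 Rat TrxR1 (90 nM in the dispensed reagent) was pre-reduced with 400 uM NADPH for 5 min at room temperature, then incubated with compound for 15 min. After 400 uM selenite was added, NADPH fluorescence (Ex 340/Em 450 nm) was followed for 8 min.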
# HEK293 tox – cytotoxicity in counter-screen for GLP-1R inverse agonists. AID 624418. 410,000 compounds, 0.13% hits. Potency, µM (doses to about 38.3 µM), for the others: top-dose activity change, negative = inhibition, actives largely listed as inhibitors. HEK293 cAMP-luciferase reporter cells, luminescence, 24 h;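 note: loss of luciferase light is scored as toxicity; % is set by controls: 0 for no effect and ±100 for the full control effect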
#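 Quantitative HTS format, 1536 wells, 200 cells/uL seeded. Compounds: 23 nL, 24 h, 37 °C. Detection: luciferase reagent, luminescence at 12 min RT; decreased signal taken as cytotoxic.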
# An asterisk follows results filed as active; ? = inconclusive; . = no result given; [ ] = dose if it differs, or a comment. In the library only some 2.7% were active in any assay of this set; here they are far more common. Calls come from the whole dose curve; as a rule, active = well fitted curve in the direction sought with a large enough effect; inconclusive = small, poorly fitted or top-dose-only effect, or another doubt; inactive = no such curve, though single readings can be large; an effect the other way counts as inactive or inconclusive. Potency is the fitted concentration of half-maximal effect.
SMILES,IDH1 R132H inh,TrxR1 substrate,GLP1R inv ag,GLP-1R agonist,rTrxR1 inhibitor,HEK293 tox
Cc1cc(Nc2ccc(Cl)cc2)n(-c2ccccc2)n1,1.1%,9.6%[57.1 µM],2.82µM*,1.3%,1.9%,-4.2%
OC(c1cccc(Cl)c1)c1ncc(-c2cccc(C(F)(F)F)c2)[nH]1 (stereo unspecified),.,.,?,7.8%,.,-10.0%
C=CCN1C(=O)C(CC(=O)Nc2ccc(OCCC)cc2)N(CCCN2CCN(Cc3ccccc3)CC2)C1=S (stereo unspecified),-0.4%,-7.1%[57.1 µM],2.51µM*,0.1%,-1.2%[57.1 µM],?
O=C(Nc1ccc(Oc2ccccc2)nc1)C1CCN(Cc2ccccc2)CC1,0.0%,7.9%,11.2µM*,-2.9%,22.3%,-26.5%
Cc1ccc(N(C)S(=O)(=O)c2cccc(C(=O)NC3CC(C)(C)NC(C)(C)C3)c2)cc1,0.7%,7.5%[57.1 µM],11.2µM*,0.4%,15.4%[57.1 µM],-2.1%
CC(Nc1nc(-c2ccc(F)cc2)cs1)c1nc2cc(C(F)(F)F)ccc2n1CCOCCO (stereo unspecified),-0.7%,7.9%,-3.2%,-5.0%,14.1%,7.9%
Cc1cccc(N2CCN(C(=O)C3CCN(Cc4nc(-c5ccc(Cl)cc5)oc4C)CC3)CC2)c1C,-11.0%,7.8%[57.1 µM],6.8%,.,30.4%[57.1 µM],3.8%
O=C(NC(=S)NNS(=O)(=O)c1ccccc1)c1cccnc1,-0.7%,-3.7%[57.1 µM],15.1%,-1.4%,25.1µM*,4.2%
Clc1ccc(Cn2nc(-c3ccccc3)nc2-c2ccccc2)cc1,-0.6%,-3.3%,7.94µM*,0.0%,-0.9%,-0.5%
CC1(C)SC(=S)N(/N=C/c2ccc(O)cc2)C1N(O)C(=O)Nc1ccc([N+](=O)[O-])cc1 (stereo unspecified),8.6%,?,2.82µM*,-21.8%,-10.0%,-27.5%
O=C(CCCCN1CCCCC1)c1ccccc1,-5.2%,3.2%,13.7%,3.1%,27.4%,-0.8%
CC(C)Oc1cccc(C(=O)Nc2ccc(-c3nc4cc(Cl)cc(Cl)c4o3)cc2)c1,-13.2%,29.2%,11.2%,.,22.5%,-0.3%
CC(/C=C/c1ccccc1)=N\NC(N)=S,0.0%,-3.4%[57.1 µM],2.51µM*,1.8%,-8.3%[57.1 µM],?
CC1CCN(C(=O)c2ccc(S(=O)(=O)Cc3cccc(F)c3)c([N+](=O)[O-])c2)CC1,0.5%,2.9%,-16.9%,-22.0%,?,-14.5%
Cc1cccc(C)c1NC(=O)c1nc(S(=O)(=O)Cc2ccccc2)ncc1Cl,-0.9%,1.6%,?,-0.3%,15.8µM*,-16.6%
O=C1CCCCC1C(O)(C(=O)c1ccccc1)c1ccccc1 (stereo unspecified),-8.7%,.,10µM*,0.7%,.,1.2%
NS(=O)(=O)c1ccc2c(c1)C1C=CCC1C(C1CC=CCC1)N2 (stereo unspecified),-12.7%,0.6%,6.3%,4.9%,39.8µM*,-2.9%
Cc1ccc(NC(=O)C2(c3ccc([N+](=O)[O-])cc3)CCCC2)cc1,2.2%,-1.8%,10µM*,-2.2%,24.8%,-25.0%
CC(C)c1nn2c(=O)cc(COC(=O)c3ccco3)nc2s1,0.0%,3.1%[57.1 µM],11.7%,.,14.4%[57.1 µM],1.5%
O=C1[C@H]2[C@@H](c3ccc(F)cc3)N3C(=O)N(c4cccc(Cl)c4)C(=O)[C@@]3(Cc3ccc(Cl)cc3)[C@H]2C(=O)N1C1CCCCC1,14.0%,-2.7%,?,-4.3%,1.6%,-7.2%
COc1ccc(Cl)cc1N1C(=O)/C(=C\c2sccc2C)N=C1SCC(=O)NC1CC1,0.6%,3.4%[57.1 µM],8.91µM*,1.3%,20.3%[57.1 µM],-8.9%
CC(=O)Nc1c(NC(C)C)c2ccccc2oc1=O,-7.9%,-6.8%[57.1 µM],0.9%,7.6%,-7.6%[57.1 µM],54.1%
Cc1ccc(S(=O)(=O)N/N=C2/CC(=O)CC(C)(C)C2)cc1[N+](=O)[O-],2.9%,-2.7%,2.3%,-1.2%,39.8µM*,-1.7%
O=C(Nc1ccccc1)Nc1cc(Cl)cc(Cl)c1,6.6%,-6.0%,2.82µM*,-47.3%,10.2%,?
COc1ccccc1C(CCN(Cc1cccs1)C(C)=O)c1ccco1 (stereo unspecified),2.0%,-1.5%,?,3.0%,44.7µM*,-17.2%
SMILES,IDH1 R132H inh,TrxR1 substrate,GLP1R inv ag,GLP-1R agonist,rTrxR1 inhibitor,HEK293 tox
C/C=C1\COC(C(=O)NCCCN2CCCC2=O)(C(F)(F)F)C=C1C=C(C)C (stereo unspecified),1.1%[38.3 µM],-5.4%,5.1%,8.6%,3.16µM*,6.1%
CCC(C)C(C(=O)OCC[N+](C)(CC)CC)c1ccccc1 (stereo unspecified),.,.,.,0.2%,.,.
COc1ccc(-c2nn3c(C4CCCCC4)nnc3s2)cc1OC,-4.3%,-0.4%,0.0%,2.51µM*,-21.9%,-7.4%
O=C(NC1CC(=O)N(c2ccc(F)cc2)C1)c1ccc(S(=O)(=O)N2CCCCC2)cc1 (stereo unspecified),2.4%,-0.7%[57.1 µM],-11.6%,.,18.2%[57.1 µM],-2.2%
COc1cccc(NC(=O)Cn2c(=O)n(CC(=O)NCc3ccc(C)cc3)c(=O)c3sccc32)c1,32.6%,-6.2%,2.7%,.,5.9%,2.9%
COC(=O)C1=C(O)/C(=C\c2cc(C)n(-c3ccc(F)cc3)c2C)N=C1C,5.7%,-8.9%[57.1 µM],7.3%,-0.1%,17.8µM*,1.6%
COc1ccc(C(=O)[C@H]2[C@H]3C(=O)N(c4ccc(C)cc4)C(=O)[C@H]3C3C=CC=NN32)cc1 (stereo partly specified),4.8%,-2.2%[57.1 µM],6.6%,2.2%,4.4%[57.1 µM],-8.7%
CC(C)N(Cc1ccccc1)C(=O)c1ccc2c(c1)OCO2,0.0%,3.0%,?,0.1%,18.5%,0.3%
Cc1cc(C)c2c(CC(=O)Nc3cc(C(F)(F)F)ccc3Cl)coc2c1,1.8%,6.0%,12.6%,.,21.6%,-2.2%
Cc1ccc(OCC(=O)OCc2cc(=O)n3nc(-c4cccs4)sc3n2)cc1C,3.4%,3.9%[57.1 µM],6.0%,.,18.1%[57.1 µM],5.9%
O=C(O)c1cccc(NC2=C(Cl)C(=O)c3ccccc3C2=O)c1,7.8%,-15.8%,?,-6.8%,?,?
CCCc1cc(=O)n2[nH]c(NCc3ccccc3OC)nc2n1,24.6%,0.6%,11.2%,.,13.3%,1.9%
COc1ccccc1CNC(=O)CCCN1C(=O)CSc2c1c(C)nn2-c1ccccc1,0.0%,1.4%[57.1 µM],-5.4%,.,15.1%[57.1 µM],1.2%
Cc1ccc(N(CC(=O)NC2CCCCC2)C(=O)c2ccc(C)s2)cc1,5.4%,6.3%,?,-0.7%,24.2%,-13.8%
COc1ccc(OC)c(-c2nnc3n2N=C(c2ccc(OC)c(OC)c2)CS3)c1,.,-3.2%[57.1 µM],.,2.24µM*,-10.4%[57.1 µM],.
COc1ccc(CNCCC2(Cc3ccccc3)CC(C)N(C)CC2C)cc1OC (stereo unspecified),2.7%,8.7%,?,1.4%,25.8%,-4.7%
CN(C)CCNc1oc(COc2cccc(Cl)c2)nc1C#N,4.4%,-0.3%,-15.2%,-4.7%,?,-4.3%
CCC(=O)N1CCc2cc(Br)cc(S(=O)(=O)N3CCCC(C(=O)Nc4cccc(Cl)c4C)C3)c21 (stereo unspecified),10.3%,-2.6%,4.1%,0.5%,2.6%,-2.9%
